Only some compounds are listed: those with a hit (about 1.3% of all), similar ones and a draw of the others.
PI5P4Ka inh – PI5P4K alpha (human) kinase inhibition. P48426. PI5P4Kalpha enzyme, ADP-Glo luminescence, 60 min; stronger effect = lower value. max response, %. hit rate 1.2% among 330,000; active = max response of -50% or lower; inconclusive = between -30% and -50%; inactive = -30% or higher; note: value at the top dose of about 77 µM; % is set by controls: 0 for no effect and ±100 for the full control effect
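Human PI5P4Kalpha with substrate in 0.038 M HEPES pH 7.4, 0.28 mM EGTA, 0.1% CHAPS, 5% DMSO; reaction started with 5 microM ATP (final), 60 min at room temperature. ADP formed read by ADP-Glo luminescence.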
Pin1 inhibitor – blocks the human prolyl isomerase Pin1 | Q13526 | Pin1 FP peptide displacement, HiFluor488, 10 min | Potency, µM (top dose mostly 115 µM), without a hit: at the highest dose activity, negative = inhibition, usual class: inhibitors | hit rate 0.009% among 390,000 | AID 504891; active = well fitted inhibition curve with a large enough effect in the polarisation, with a control signal flat, not every such curve was filed as active; inconclusive = small, poorly fitted or top-dose-only effect, or effect the other way, or a change in a side signal; inactive = no such curve, though single readings can be large or run the other way; the % refers to the polarisation; note: potency is the fitted concentration of half-maximal effect; % is set by controls: 0 for no effect and ±100 for the full control effect
Target sequence (Q13526 whole entry, looked up): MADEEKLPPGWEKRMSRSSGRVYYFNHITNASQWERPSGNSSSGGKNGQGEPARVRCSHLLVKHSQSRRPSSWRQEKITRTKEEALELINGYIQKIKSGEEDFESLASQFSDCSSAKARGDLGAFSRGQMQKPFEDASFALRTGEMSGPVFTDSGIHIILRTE
WRN helicase inh-1 – inhibitors of human WRN helicase | Potency, µM (top dose mostly 114 µM), inactives show top-dose activity change, negative = inhibition, most hits filed as inhibitors | AID 651768 | WRN helicase unwinding, fluorescent forked duplex, kinetic | hit rate 0.46% among 360,000 | Q14191; note: potency is the fitted concentration of half-maximal effect; % is set by controls: 0 for no effect and ±100 for the full control effect; nearly all actives have a fitted effect of over 55% in size
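Enzyme (20 nM final) and test compound sit together 15 min at room temperature before substrate addition. Substrate is a single-forked duplex oligonucleotide (100 nM) labelled with fluorophore and quencher, with 2 mM ATP; helicase unwinding raises red fluorescence, read kinetically.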
FEN1 inhibitor – blocks human flap endonuclease 1. P39748. Recombinant FEN1 flap cleavage, fluorescence, 15 min. Potency, µM (series often up to 114 µM), without a hit: at the top dose activity change, negative = inhibition, hits mostly inhibitors. hit rate 0.35% among 390,000; note: potency is the fitted concentration of half-maximal effect; % is set by controls: 0 for no effect and ±100 for the full control effect; nearly all actives have a fitted effect of over 65% in size
Target sequence (P39748 whole entry, looked up): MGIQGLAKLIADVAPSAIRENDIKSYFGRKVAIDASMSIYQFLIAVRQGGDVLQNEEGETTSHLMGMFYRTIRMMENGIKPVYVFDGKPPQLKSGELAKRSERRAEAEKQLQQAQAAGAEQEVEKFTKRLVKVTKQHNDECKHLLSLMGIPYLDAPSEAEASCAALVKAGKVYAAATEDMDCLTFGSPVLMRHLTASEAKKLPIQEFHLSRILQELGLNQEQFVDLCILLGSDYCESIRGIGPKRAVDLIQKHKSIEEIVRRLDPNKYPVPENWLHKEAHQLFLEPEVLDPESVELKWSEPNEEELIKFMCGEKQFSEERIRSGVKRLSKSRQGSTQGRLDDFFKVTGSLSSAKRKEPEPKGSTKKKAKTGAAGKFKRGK
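With each library titrated from low to high concentration, compounds met 10 nM FEN1 for 15 min at room temperature before 50 nM substrate was added; readings at 0 and 15 min fed four-parameter Hill curve fits.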
GRP78 ERSR act – induces the endoplasmic reticulum stress response in human glioma cells; U87-MG GRP78 promoter luciferase reporter, 16 h; Potency, µM, inactives show at the top dose activation, most hits filed as activators; hit rate 0.02% among 420,000; note: potency is the fitted concentration of half-maximal effect; series mostly up to about 76 µM; % of control where 0% means no effect; nearly all actives have a fitted effect of over 35% in size
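ERSR induction read as luciferase luminescence (Bright-Glo, 10 min at room temperature) in stably transfected human U87-MG glioma cells exposed to compounds for 16 h, using GRP78 as sensor.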
PGK inhibitor – inhibitors of T. brucei phosphoglycerate kinase. hit rate 0.043% among 380,000. Potency, µM (top dose mostly 57.5 µM), for inactives: at the top dose activity change, negative = inhibition, usual class: inhibitors. PGK/GAPDH coupled, Kinase-Glo luminescence, 60 min; note: potency is the fitted concentration of half-maximal effect; % is set by controls: 0 for no effect and ±100 for the full control effect; nearly all actives have a fitted effect of over 60% in size
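Luminescent ATP detection (Kinase-Glo Plus) follows a 60-minute room-temperature incubation, with wells lacking PGK as controls. Buffer: 100 mM TEA (pH 7.6), 5 mM MgCl2, 0.01% Tween-20. Coupling enzyme GAPDH (100 nM final) supplies unstable 1,3-BPG in-well.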
WRN helicase inh-2 – WRN helicase inhibition, cherry-pick retest | shares compounds with WRN helicase inh-1 | WRN helicase DNA unwinding, fluorescence kinetic | Potency, µM (top dose mostly 57.1 µM), for inactives: at the highest dose activity, negative = inhibition, hits mostly inhibitors | hit rate 63% among 610 | AID 720497; note: potency is the fitted concentration of half-maximal effect; nearly all actives have a fitted effect of over 65% in size
TO DNA binding – counter-screen for WRN helicase inhibitors: DNA binding; shares compounds with WRN helicase inh-1; thiazole orange DNA binding displacement, fluorescence; Potency, µM (titrated, usually from 57.1 µM), without a hit: top-dose activity change, negative = inhibition, usual class: inhibitors; hit rate 10% among 610; AID 720499;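 note: drop in dye fluorescence marks compound binding to DNA; potency is the fitted concentration of half-maximal effect; % is set by controls: 0 for no effect and ±100 for the full control effect; nearly all actives have a fitted effect of over 60% in size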
BLM counter – blocks human BLM helicase in WRN counterscreen; shares compounds with WRN helicase inh-1; Recombinant BLM helicase DNA unwinding, red fluorescence; Potency, µM (series often up to 57.1 µM), inactives show at the top dose activity change, negative = inhibition, most hits filed as inhibitors; hit rate 60% among 610; AID 720503; note: potency is the fitted concentration of half-maximal effect; nearly all actives have a fitted effect of over 60% in size
* hit, by the source's call; i = inactive; ? = inconclusive; nt = no result shown; [ ] = remark or other dose. Unless noted, calls come from the whole dose curve; as a rule, active = well fitted curve in the direction sought with a large enough effect; inconclusive = small, poorly fitted or top-dose-only effect, or another doubt; inactive = no such curve, though single readings can be large; an effect the other way counts as inactive or inconclusive.

SMILES	PI5P4Ka inh	Pin1 inhibitor	WRN helicase inh-1	FEN1 inhibitor	GRP78 ERSR act	PGK inhibitor	WRN helicase inh-2	TO DNA binding	BLM counter
CCCCCCCCNCCS(=O)(=O)NCc1ccccc1	19	-1%	-4%	?	-4%	1%	nt	nt	nt
Cc1ccc(NS(=O)(=O)c2ccc3c(c2)CC(=O)N3C)cc1C	nt	-1%	nt	nt	nt	nt	nt	nt	nt
Cc1c(C(=O)NC(C)(C)C)sc2ncnc(NCCN(C)C)c12	nt	nt	nt	nt	-4%	nt	nt	nt	nt
COc1cc(/C=C2/SC(=S)N(CC(=O)O)C2=O)ccc1OC(=O)c1cccs1	-15	0%	?	0%	1%	-9%	?	-13%	-17%
O=C(N/N=C1/C(=O)c2cccc3cccc1c23)c1ccc(Cl)cc1	-20	?	16µM*	79µM*	-4%	?	6.1µM*	19µM*	2.2µM*
Cc1cccc2sc(NC(=O)C3CCN(S(=O)(=O)c4cc([N+](=O)[O-])ccc4Cl)CC3)nc12	?	?	?	-16%	-5%	?	?	?	7.6µM*
N=C1/C(=C\c2coc3ccccc3c2=O)C(=O)N=C2SC=CN12	-22	?	-21%[57.1 µM]	?	0%	-4%	nt	nt	nt
C/C(=C\C=C(C#N)C#N)c1cc(C#N)c(N)o1	?	?	89µM*	56µM*	-4%	-18%	nt	nt	nt
COCCn1c(=S)[nH]c2cc(C(=O)NC(C)C)ccc2c1=O	0	-10%	-3%	-4%	-3%	i	nt	nt	nt
Cc1ccc(NS(=O)(=O)c2cc3c(cc2C)OCC(=O)N3)cc1C	nt	0%	nt	nt	nt	nt	nt	nt	nt
O=C(O)c1ccc2c(c1)C(=O)/C(=C/c1ccccc1)C2=O	-56*	nt	?	40µM*	-6%	-23%	nt	nt	nt
Cc1ccc(-c2nc3c(c(SCC(=O)Nc4cccc(C(=O)O)c4)n2)Cc2cccc(C)c2O3)cc1	nt	?	nt	?	2%	nt	2.2µM*	2.7µM*	0.86µM*
Cc1ccc(N2C(=O)CS(=O)C(c3ccccc3)C2=O)cc1C (stereo not given)	-26	5%	35µM*	?	1%	-7%	?	-11%	?
COc1ccc(OC)c(N2C(N)=NC(N)=NC23CCCC3)c1	-6	-6%	3%	-2%	-8%	4%	nt	nt	nt
COC1=C(OC)C(=O)C(Sc2ccc3ccccc3c2)=CC1=O	-91*	-8%	20µM*	5%	-13%	-9%	9%	-8%	-6%
Cc1ccc(NC(=O)/C(=C\c2ccc([N+](=O)[O-])cc2)NC(=O)c2ccccc2)cc1	3	0%	3%	0%	-6%	-4%	nt	nt	nt
CC1=C(C)CS(=O)N(S(=O)(=O)c2ccc(Cl)cc2)C1 (stereo not given)	-20	-1%	13µM*	-28%	-17%	2%	-30%	2%	?
CCC1(C2CCN(C(=O)c3ccc4ccccc4c3)CC2)NC(=O)N(CCc2scnc2C)C1=O (stereo not given)	nt	nt	nt	nt	4%	nt	nt	nt	nt
C=CCn1c(SCC(=O)c2ccc(O)c(O)c2)nnc1-c1cccc(C)c1	-1	-14%	20µM*	-4%	2%	?	8.6µM*	-9%	?
CC(=C/C(=O)O)/C=C/c1ccc(Cl)o1	-14	nt	?	-9%	-7%	?	6.1µM*	-7%	3µM*
CC(O)(COc1ccccc1)c1ccc2c(c1)CN(Cc1cccc3cccnc13)CCO2 (stereo not given)	nt	nt	nt	nt	-2%	nt	nt	nt	nt
COc1ccc(Cl)cc1NC(=O)c1c(NCc2sccc2C)sc2c1CCCC2	nt	7%	nt	79µM*	0%	1%	-20%	?	?
O=C(N/N=C/c1ccc(-c2ccc(S(=O)(=O)Nc3ncccn3)cc2)o1)c1cc2ccccc2cc1O	-84*	?	8.9µM*	16µM*	2%	?	6.8µM*	?	15µM*
CC(C)(S)C(=O)NC(CS)C(=O)O (stereo not given)	nt	nt	nt	nt	-4%	nt	nt	nt	nt
Cc1occc1C(=O)N/N=C/C=C/c1ccc(N(C)C)cc1	-3	?	0%	4%	11%	-4%	nt	nt	nt
SMILES	PI5P4Ka inh	Pin1 inhibitor	WRN helicase inh-1	FEN1 inhibitor	GRP78 ERSR act	PGK inhibitor	WRN helicase inh-2	TO DNA binding	BLM counter
CSc1ncccc1C(=O)NCC1Cc2cc(-c3cnccn3)cc(Cl)c2O1 (stereo not given)	nt	nt	nt	nt	4%	nt	nt	nt	nt
Cc1ccc(-c2[nH]c(-c3ccc(C(=O)O)cc3)nc2-c2ccccc2)cc1	2	?	?	-7%	-3%	-1%	24µM*	-28%	?
O=C(Nc1ccc2oc(=O)ccc2c1)c1ccc(-c2cccc([N+](=O)[O-])c2)o1	-12	?	10µM*	?	0%	8%	?	?	1.5µM*
COc1ccc(NC(=O)/C(Cl)=C(/Cl)S(=O)Cc2ccccc2)cn1 (stereo not given)	-5	1%	32µM*	-18%	-14%	2%	?	-3%	-19%
CC(=O)NC1C(=O)N(CCN2CCOCC2)c2ccc(Cl)cc21 (stereo not given)	1	-20%	22µM*	?	0%	?	-10%	-12%	-30%
COc1cccc(C(=O)NCC2Cc3cccc(-c4nc(C)cnc4C)c3O2)c1OC (stereo not given)	nt	nt	nt	nt	9%	nt	nt	nt	nt
c1cncc(OC2CCN(Cc3ccc4c(c3)CN(Cc3nc5ccccc5s3)CCO4)CC2)c1	nt	nt	nt	nt	-3%	nt	nt	nt	nt
CC(O)(c1ccccc1)c1nc(-c2ccncc2)cs1 (stereo not given)	-2	nt	?	nt	-3%	nt	?	-27%	?
COCCN1CCN(C(=O)c2cnn(-c3nccc(-c4ccccc4F)n3)c2-c2ccco2)CC1	nt	nt	nt	nt	1%	nt	nt	nt	nt
CC(C)Cc1c2c([nH]c(=S)c1C#N)CCCC2	?	0%	-10%	-1%	-6%	-1%	nt	nt	nt
Cc1cc(OCC(=O)Nc2ccc(N3CCN(C(=O)c4ccco4)CC3)cc2)cc(C)c1Cl	nt	?	?	?	-3%	nt	?	-10%	5.4µM*
Cc1cccc(C(=O)NCc2nc(-c3cccc(NC(=O)c4ccoc4C)c3)oc2C)n1	nt	nt	nt	nt	0%	nt	nt	nt	nt

Bioassay records: PubChem, National Center for Advancing Translational Sciences (NCATS)
